Measurements published in PubChem BioAssay (NCI).
Compounds without any hit were thinned out: in the full panel of roughly 83,000, 20% have a hit.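 Compound tested at a single concentration for 48 hours in 96-well plates; a percent growth value below 10 was scored as active.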 The source made the active and inactive calls.

Columns and labels:
Assay in all cases: NCI-60 one-dose screen, 48 h (100 = growth as untreated, 0 = no growth, -100 = all killed)
Details in all cases: 10 µM unless noted
HCT-15 colon = tested on: HCT-15 colon
HT29 colon = tested on: HT29 colon
SNB-75 CNS = tested on: SNB-75 CNS
SNB-19 CNS = tested on: SNB-19 CNS
U251 CNS = tested on: U251 CNS
PC-3 prostate = tested on: PC-3 prostate
SK-MEL-5 melanoma = tested on: SK-MEL-5 melanoma
LOX IMVI melanoma = tested on: LOX IMVI melanoma
SK-MEL-28 melanoma = tested on: SK-MEL-28 melanoma
SN12C renal = tested on: SN12C renal
UO-31 renal = tested on: UO-31 renal
TK-10 renal = tested on: TK-10 renal
ACHN renal = tested on: ACHN renal
CAKI-1 renal = tested on: CAKI-1 renal
A498 renal = tested on: A498 renal
CCRF-CEM leukemia = tested on: CCRF-CEM leukemia
MOLT-4 leukemia = tested on: MOLT-4 leukemia
EKVX NSCLC = tested on: EKVX NSCLC
UACC-62 melanoma = tested on: UACC-62 melanoma
SK-MEL-2 melanoma = tested on: SK-MEL-2 melanoma

Measured: growth

O=C(Nc1ccc2[nH]c3ccccc3c2c1)c1ccccc1Cl
inactive: HCT-15 colon 31.7% | SNB-75 CNS 59.1% | SNB-19 CNS 82.9% | U251 CNS 32.6% | PC-3 prostate 54.1% | SK-MEL-5 melanoma 30.3% | LOX IMVI melanoma 33.9% | SK-MEL-28 melanoma 57.8% | SN12C renal 61.3% | UO-31 renal 65.7% | TK-10 renal 49.7% | ACHN renal 70% | CAKI-1 renal 27.2% | A498 renal 44.7% | CCRF-CEM leukemia 40.1% | MOLT-4 leukemia 33.4%
active: HT29 colon 1.78%

COc1ccc2c(c1)N(CCO)C1=C(C(=O)OC1)C2c1cccc(Br)c1 (stereo unspecified)
active: HCT-15 colon 7.92% | HT29 colon -9.38% | SK-MEL-5 melanoma 2.15% | CAKI-1 renal 8.86% | A498 renal -1.77%
inactive: SNB-75 CNS 29.2% | SNB-19 CNS 35.4% | U251 CNS 14% | PC-3 prostate 26.2% | LOX IMVI melanoma 22.2% | SK-MEL-28 melanoma 58.6% | EKVX NSCLC 37.4% | SN12C renal 27.3% | UO-31 renal 32.3% | TK-10 renal 60% | CCRF-CEM leukemia 11.7% | MOLT-4 leukemia 13.9%

COc1ccc(C2CC(c3cccc(Nc4ccnc5cc(Cl)ccc45)c3)=NN2c2ccc(Cl)cc2)cc1 (stereo unspecified)
active: CAKI-1 renal 1.94%
inactive: HCT-15 colon 42.5% | HT29 colon 64.2% | SNB-75 CNS 79.7% | SNB-19 CNS 94.8% | U251 CNS 65% | PC-3 prostate 60.7% | SK-MEL-5 melanoma 53.4% | LOX IMVI melanoma 47.4% | SK-MEL-28 melanoma 65.8% | SN12C renal 89.7% | UO-31 renal 50.1% | TK-10 renal 93.6% | ACHN renal 50.5% | A498 renal 49.7% | CCRF-CEM leukemia 53.5%

COc1cccc(CC(C)=C(c2ccc(OCCCN(C)C)cc2)c2ccc(OCCCN(C)C)cc2)c1
active: HCT-15 colon -78.4% | HT29 colon -81.5% | SNB-75 CNS -94.9% | SNB-19 CNS -72.1% | U251 CNS -94.8% | PC-3 prostate -89.4% | SK-MEL-5 melanoma -95.3% | UACC-62 melanoma -84.7% | LOX IMVI melanoma -79.6% | EKVX NSCLC -83.9% | SN12C renal -84.7% | UO-31 renal -97.8% | TK-10 renal -93% | ACHN renal -98.3% | CAKI-1 renal -97.7% | CCRF-CEM leukemia -53.3% | MOLT-4 leukemia -61.4%

c1ccc2c(c1)cnc1ccccc12
inactive: HCT-15 colon 98.4% | HT29 colon 94.6% | SNB-75 CNS 93.6% | SNB-19 CNS 99.2% | U251 CNS 109% | PC-3 prostate 102% | SK-MEL-5 melanoma 98.5% | LOX IMVI melanoma 104% | SK-MEL-28 melanoma 118% | EKVX NSCLC 115% | SN12C renal 95.5% | UO-31 renal 95.2% | TK-10 renal 116% | ACHN renal 100% | CCRF-CEM leukemia 97.8%
active: A498 renal -7.57%

O=C(CCc1nc2sc3c(c2c(=O)[nH]1)CCC3)NCc1cn(-c2ccccc2)nc1-c1ccccc1
inactive: HCT-15 colon 86% | HT29 colon 83.3% | SNB-19 CNS 49.8% | U251 CNS 44% | PC-3 prostate 29.9% | SK-MEL-5 melanoma 72.5% | LOX IMVI melanoma 44% | SK-MEL-28 melanoma 79.1% | EKVX NSCLC 92% | UO-31 renal 98.5% | TK-10 renal 89.4% | CAKI-1 renal 92.5% | A498 renal 66.4% | CCRF-CEM leukemia 61% | MOLT-4 leukemia 59.6%
active: SNB-75 CNS -59%

CC1=NOCC(=O)N1
inactive: HCT-15 colon 102% | HT29 colon 101% | SNB-75 CNS 85.3% | SNB-19 CNS 95.6% | U251 CNS 94.7% | PC-3 prostate 95.2% | SK-MEL-5 melanoma 99.7% | LOX IMVI melanoma 89.1% | SK-MEL-28 melanoma 99.4% | SN12C renal 102% | UO-31 renal 96.5% | TK-10 renal 103% | ACHN renal 102% | CAKI-1 renal 96.3% | A498 renal 111% | CCRF-CEM leukemia 90.3% | MOLT-4 leukemia 102%

CC(=O)[C@H]1CC[C@H]2[C@@H]3CC[C@H]4CC=CC[C@]4(C)[C@H]3CC[C@]12C
inactive: HCT-15 colon 89.8% | HT29 colon 79.4% | SNB-75 CNS 74.1% | SNB-19 CNS 98.1% | U251 CNS 102% | PC-3 prostate 58% | SK-MEL-5 melanoma 98.8% | LOX IMVI melanoma 95.4% | SK-MEL-28 melanoma 89.1% | SK-MEL-2 melanoma 79.9% | SN12C renal 96.1% | UO-31 renal 83.7% | TK-10 renal 85.9% | ACHN renal 92.4% | CAKI-1 renal 72.9% | A498 renal 103% | MOLT-4 leukemia 83.9%

CC(C)=CCC[C@H](C)c1ccc(C)c2c1OCN(CCO)C2
inactive: HCT-15 colon 105% | HT29 colon 68.7% | SNB-75 CNS 58.7% | SNB-19 CNS 57.9% | U251 CNS 85.1% | PC-3 prostate 76.9% | SK-MEL-5 melanoma 81.2% | LOX IMVI melanoma 100% | SK-MEL-28 melanoma 111% | SK-MEL-2 melanoma 99.2% | EKVX NSCLC 97.2% | SN12C renal 79.6% | UO-31 renal 42.4% | TK-10 renal 88.4% | ACHN renal 90.1% | CAKI-1 renal 91.6% | A498 renal 47.2% | CCRF-CEM leukemia 87.5% | MOLT-4 leukemia 101%

O=C(C=P(c1ccccc1)(c1ccccc1)c1ccccc1)CCl
inactive: SNB-19 CNS 69.1% | U251 CNS 34.7%
active: HCT-15 colon -18.2% | HT29 colon -54.2% | SNB-75 CNS 7.49% | PC-3 prostate 8.54% | SK-MEL-5 melanoma -4.76% | LOX IMVI melanoma -85.5% | SK-MEL-28 melanoma -6.08% | SK-MEL-2 melanoma -47.4% | SN12C renal -19.3% | UO-31 renal -95.4% | TK-10 renal -46.2% | ACHN renal -85.7% | CAKI-1 renal -74.9% | A498 renal -35.8% | CCRF-CEM leukemia -3.6% | MOLT-4 leukemia -35.8%

O=C(Nc1cnc(C(F)(F)F)cn1)c1cc(Cl)ccc1O
inactive: HCT-15 colon 10.9% | HT29 colon 22.6% | SNB-19 CNS 24.3% | CCRF-CEM leukemia 14.9%
active: SNB-75 CNS -20.4% | U251 CNS 6.83% | PC-3 prostate 5.49% | SK-MEL-5 melanoma -80.7% | LOX IMVI melanoma 6.55% | SK-MEL-28 melanoma 3.09% | SK-MEL-2 melanoma -27.6% | EKVX NSCLC 7.75% | SN12C renal 5.36% | UO-31 renal -5.6% | TK-10 renal 1.77% | ACHN renal 3.85% | A498 renal -53.5% | MOLT-4 leukemia 1.24%

F
active: HT29 colon 1.64% [6.87 mM] | SK-MEL-5 melanoma -66.1% [6.87 mM] | UACC-62 melanoma -74.4% [6.87 mM] | LOX IMVI melanoma 1.06% [6.87 mM] | EKVX NSCLC -14.8% [6.87 mM] | TK-10 renal 4.45% [6.87 mM]
inactive: HCT-15 colon 57.4% [6.87 mM] | SNB-75 CNS 11.4% [6.87 mM] | SNB-19 CNS 41.2% [6.87 mM] | U251 CNS 17% [6.87 mM] | PC-3 prostate 33% [6.87 mM] | SN12C renal 27% [6.87 mM] | UO-31 renal 12% [6.87 mM] | ACHN renal 23.6% [6.87 mM] | CAKI-1 renal 28.9% [6.87 mM] | CCRF-CEM leukemia 29.9% [6.87 mM] | MOLT-4 leukemia 23.5% [6.87 mM]

CCCCNCC(O)c1cc(-c2ccc(C(F)(F)F)cc2)nc(-c2ccc(C(F)(F)F)cc2)c1 (stereo unspecified)
active: HCT-15 colon -64.7% | HT29 colon -77% | SNB-75 CNS -85% | SNB-19 CNS -77.1% | U251 CNS -92.1% | PC-3 prostate -81.1% | SK-MEL-5 melanoma -24.2% | LOX IMVI melanoma -67.2% | SK-MEL-28 melanoma -85.3% | EKVX NSCLC -61.8% | SN12C renal -73.2% | UO-31 renal -88.2% | TK-10 renal -94.4% | ACHN renal -71.6% | CAKI-1 renal -73% | A498 renal -68.1% | CCRF-CEM leukemia -36.4% | MOLT-4 leukemia -56.7%

CC(=O)c1c(O)c(C)c(O)c2c1OC1=CC(=O)/C(=C(/C)N)C(=O)C12C (stereo unspecified)
inactive: HCT-15 colon 83.3% | HT29 colon 65.1% | SNB-75 CNS 91.5% | SNB-19 CNS 103% | U251 CNS 94.7% | PC-3 prostate 85.1% | SK-MEL-5 melanoma 88.4% | LOX IMVI melanoma 86.6% | SK-MEL-28 melanoma 105% | SK-MEL-2 melanoma 94.8% | SN12C renal 92.8% | UO-31 renal 77.8% | TK-10 renal 99.4% | ACHN renal 88.4% | CAKI-1 renal 87.1% | CCRF-CEM leukemia 93.1% | MOLT-4 leukemia 73.3%

COc1ccc2nc(C)cc(Nc3ccccc3O)c2c1
inactive: HCT-15 colon 32.8% | HT29 colon 18.9% | SNB-19 CNS 26% | PC-3 prostate 47.1% | SK-MEL-5 melanoma 72.9% | SK-MEL-28 melanoma 33.4% | SK-MEL-2 melanoma 67.7% | TK-10 renal 21.2% | A498 renal 89.8% | CCRF-CEM leukemia 50.7% | MOLT-4 leukemia 87.7%
active: SNB-75 CNS -93.2% | U251 CNS -27.5% | LOX IMVI melanoma 2.48% | SN12C renal -22.9% | UO-31 renal -56.1% | ACHN renal -38.9% | CAKI-1 renal -0.0846%

COc1ccc(/C=C(/C(=O)N2CCN(c3ccccc3)CC2)c2cc(OC)c(OC)c(OC)c2)cc1N
active: HT29 colon 7.35% | SK-MEL-5 melanoma 7.37% | A498 renal -2.34% | CCRF-CEM leukemia 8.84%
inactive: HCT-15 colon 14.6% | SNB-75 CNS 53.3% | SNB-19 CNS 24.5% | U251 CNS 14.5% | PC-3 prostate 26.7% | LOX IMVI melanoma 27.2% | SK-MEL-28 melanoma 64% | EKVX NSCLC 41.1% | SN12C renal 40.1% | UO-31 renal 52.1% | TK-10 renal 63.5% | ACHN renal 35.1% | MOLT-4 leukemia 10.1%

O=[N+]([O-])c1cccc(N=C(Nc2cccc([N+](=O)[O-])c2)c2ccccc2)c1
inactive: HCT-15 colon 68.3% | HT29 colon 47.5% | SNB-75 CNS 84.2% | SNB-19 CNS 92.4% | U251 CNS 82.6% | PC-3 prostate 51.6% | SK-MEL-5 melanoma 70.5% | LOX IMVI melanoma 97% | SK-MEL-28 melanoma 96.3% | EKVX NSCLC 81.4% | SN12C renal 83.4% | UO-31 renal 40.5% | TK-10 renal 78.8% | ACHN renal 93.8% | CAKI-1 renal 80.3% | A498 renal 104% | CCRF-CEM leukemia 65.3% | MOLT-4 leukemia 59.4%

N#Cc1c(N)c(C(=O)c2ccc3c(c2)OCCO3)n2c1CCCC2
inactive: HCT-15 colon 20.9% | SNB-19 CNS 53.7% | U251 CNS 15.4% | PC-3 prostate 23% | SK-MEL-5 melanoma 22.8% | LOX IMVI melanoma 32.2% | SK-MEL-28 melanoma 44% | SN12C renal 42.7% | UO-31 renal 34.4% | TK-10 renal 39.9% | ACHN renal 39% | A498 renal 38.8% | CCRF-CEM leukemia 30.5% | MOLT-4 leukemia 12.3%
active: HT29 colon 5.44% | SNB-75 CNS -1.33% | SK-MEL-2 melanoma 6.49% | CAKI-1 renal 4.26%
